Screening data: PubChem, National Center for Advancing Translational Sciences (NCATS)
ALDH1A1 inh: inhibitors of human aldehyde dehydrogenase 1A1; Purified ALDH1A1, NADH fluorescence, propionaldehyde substrate; actives 7.3% (n = 220,000); P00352; Potency, µM (series often up to 75.3 µM), for the others: at the highest dose activity, negative = inhibition, most hits filed as inhibitors;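 also: potency is read from the fitted curve at half-maximal effect; plate controls were no enzyme wells and a reference inhibitor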
NPSR antagonist: blocks cAMP signaling of the human neuropeptide S receptor; Q6W5P4; CHO-NPSR cells, cAMP TR-FRET, antagonist mode; Potency, µM (highest dose often 38.3 µM), inactives show at the highest dose activity change, negative = inhibition, actives largely listed as inhibitors; actives 1% (n = 220,000); AID 1461; active = well fitted curve in the direction sought with a large enough effect; inconclusive = small, poorly fitted or top-dose-only effect, or another doubt; inactive = no such curve, though single readings can be large; an effect the other way counts as inactive or inconclusive; also: potency is read from the fitted curve at half-maximal effect; nearly all actives have a fitted effect of over 50% in size
Target sequence (Q6W5P4 whole entry, looked up): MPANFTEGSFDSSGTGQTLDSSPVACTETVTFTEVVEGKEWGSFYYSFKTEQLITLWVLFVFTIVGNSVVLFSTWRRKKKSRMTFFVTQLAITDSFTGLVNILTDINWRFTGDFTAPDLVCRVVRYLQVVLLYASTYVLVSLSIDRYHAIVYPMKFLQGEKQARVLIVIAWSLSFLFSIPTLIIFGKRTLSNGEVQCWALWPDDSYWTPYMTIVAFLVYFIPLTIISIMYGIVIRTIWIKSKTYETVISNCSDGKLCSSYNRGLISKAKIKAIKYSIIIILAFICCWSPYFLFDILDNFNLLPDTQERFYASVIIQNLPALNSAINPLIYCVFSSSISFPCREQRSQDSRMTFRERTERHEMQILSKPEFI
RGS12 GoLoco inh: inhibitors of human Gai1-RGS12 GoLoco interaction (red fluorophore) | Gai1:RGS12 GoLoco peptide FP, rhodamine, 10 min | Potency, µM (highest dose often 61.6 µM), for the others: at the highest dose activity, negative = inhibition, actives largely listed as inhibitors | actives 0.44% (n = 230,000); active = well fitted inhibition curve with a large enough effect, not every such curve was filed as active; inactive = no such curve, though single readings can be large or run the other way; also: potency is read from the fitted curve at half-maximal effect; nearly all actives have a fitted effect of over 30% in size
JMJD2E inh: JMJD2E (human) inhibition | B2RXH2 | JMJD2E catalytic domain, FDH-coupled NADH fluorescence (FDH is formaldehyde dehydrogenase) | Potency, µM (series often up to 57.1 µM), for the others: top-dose activity change, negative = inhibition, usual class: inhibitors | actives 1.6% (n = 230,000) | AID 2147;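 also: potency is read from the fitted curve at half-maximal effect; 0% = wells with enzyme and -100% = buffer wells without enzyme; nearly all actives have a fitted effect of over 50% in size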
Target sequence (B2RXH2 1-337 limits assumed): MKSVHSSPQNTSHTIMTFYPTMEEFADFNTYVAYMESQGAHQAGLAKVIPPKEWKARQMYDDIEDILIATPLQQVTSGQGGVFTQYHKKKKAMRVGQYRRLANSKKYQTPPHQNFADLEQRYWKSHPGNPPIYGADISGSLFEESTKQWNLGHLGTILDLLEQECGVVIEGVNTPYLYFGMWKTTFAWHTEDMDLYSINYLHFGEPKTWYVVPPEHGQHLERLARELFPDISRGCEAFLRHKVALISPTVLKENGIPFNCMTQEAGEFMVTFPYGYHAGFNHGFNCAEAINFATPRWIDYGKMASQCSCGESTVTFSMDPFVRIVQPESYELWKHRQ
Coupling enz: counter-screen for Giardia aldolase inhibitors: coupling enzyme system; coupling enzyme system counterscreen, AmpLite Red fluorescence; activity change, negative = inhibition, % at 58.2 µM, hits read low; actives 0.67% (n = 290,000); AID 2472; in the data active = activity change below about -30%
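First, compound is pin-transferred into glyceraldehyde-3-phosphate coupling-enzyme reagent at 57.5 uM final and held 10 min at RT. Next, substrate, coupling system and AmpLite Red are added. After 20 min RT, fluorescence (525/598 nm) is read.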
Sfp inh: inhibitors of Bacillus subtilis Sfp phosphopantetheinyl transferase; AID 1490; Biochemical Sfp PPTase activity, qHTS; Potency, µM, without a hit: largest response in the series, negative = inhibition, most hits filed as inhibitors; actives 3.5% (n = 310,000); Q9F4F7; active = well fitted curve in the direction sought with a large enough effect; inconclusive = small, poorly fitted or top-dose-only effect, or another doubt; inactive = no such curve, though single readings can be large; an effect the other way counts as inactive or inconclusive;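 also: the enzyme is Sfp with the accession as filed and its product quenches rhodamine fluorescence; potency is read from the fitted curve at half-maximal effect; 0% = enzyme reaction without inhibitor and -100% = no enzyme wells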
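Compounds were incubated with enzyme (final 15 nM) for 15 min at room temperature before substrate addition started the reaction. Fluorescence at 525 nm excitation, 598 nm emission was recorded immediately and after 30 minutes.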
* marks the source's active call; other numbers are inactive results; [ ] = another dose, or the depositor's remark. Shown are actives, neighbours in structure and some others; about 8.5% of the full set was active somewhere. Unless noted, calls follow the shape of the dose curve; as a rule, active = well fitted inhibition curve with a large enough effect (not every such curve was filed as active); inconclusive = small, poorly fitted or top-dose-only effect, or another doubt; inactive = no such curve, though single readings can be large or run the other way. Unless noted, % is scaled to controls: 0 for no effect and ±100 for the full control effect.

Screening COC(=O)c1ccccc1S(=O)(=O)NCc1nc2nc(C)cc(C)n2n1 returned Coupling enz -2 and Sfp inh 10%.
Screening O=S(=O)(Nc1ccc(Br)cn1)c1ccc2ccccc2c1 returned Coupling enz -1 and Sfp inh 14%.
Screening Cc1occc1-c1nnc(SCC(=O)c2ccc(Cl)cc2)n1C returned ALDH1A1 inh inconclusive, NPSR antagonist -9%[46.1 µM], RGS12 GoLoco inh 6%, JMJD2E inh -5%, Coupling enz 4 and Sfp inh -21%.
Screening C=CCn1c(CNc2ccc(C)cc2)nnc1SCC(=O)N/N=C/c1ccc(O)cc1 returned ALDH1A1 inh 25µM*, NPSR antagonist 8%[46.1 µM], RGS12 GoLoco inh 7%, JMJD2E inh -1%, Coupling enz 3 and Sfp inh -7%.
COCCn1c(-c2ccc(Br)cc2)nc2oc3cc(OC)ccc3c(=O)c2c1=O was read as NPSR antagonist 20%, RGS12 GoLoco inh 10%, JMJD2E inh -7%, Coupling enz 6 and Sfp inh 10%.
Screening O=C(O)CCNc1ccc2c(c1)OCCO2 returned ALDH1A1 inh inconclusive, NPSR antagonist -8%[46.1 µM], RGS12 GoLoco inh -10%, JMJD2E inh 4%, Coupling enz -41* and Sfp inh 50µM*.
For COc1ccc(N=C2O/C(=C/c3sc(=S)n(CC4CCCO4)c3O)N=C2C#N)cc1 (configuration not stated) the results were ALDH1A1 inh 1.1µM*, NPSR antagonist inconclusive, RGS12 GoLoco inh 257%, JMJD2E inh 2%, Coupling enz -8 and Sfp inh 2.8µM*.
`NCCC[C@@H](CC(=O)N[C@@H]1CCNC[C@H]1C(=O)N[C@H](CC(=O)N[C@@H](CCC(=O)O)CC(=O)O)Cc1c[nH]c2ccccc12)NC(=O)C[C@H](Cc1c[nH]c2ccccc12)NC(=O)[C@@H]1CNCC[C@H]1N` gave ALDH1A1 inh -14%, RGS12 GoLoco inh 4%, JMJD2E inh inconclusive, Coupling enz -4 and Sfp inh -17%.
For CC1CC(C)CN(C(=S)SCc2nc(N)nc(Nc3ccccc3)n2)C1 (configuration not stated) the results were NPSR antagonist inconclusive, RGS12 GoLoco inh 8%, JMJD2E inh -3%, Coupling enz -5 and Sfp inh 14%.
COc1ccc(/C=N/OCc2ccc(Br)cc2)c(OC)c1 was read as Coupling enz -1 and Sfp inh 0%.
CN(c1ccc(C(=O)NCc2ccco2)cc1)S(C)(=O)=O was read as ALDH1A1 inh 6%, NPSR antagonist 3%[46.1 µM], RGS12 GoLoco inh 7%, JMJD2E inh 5%, Coupling enz 0 and Sfp inh 14%.
For Cn1ncc2c(Nc3cccc(C(=O)O)c3)ncnc21 the results were ALDH1A1 inh 13µM*, NPSR antagonist 1%[46.1 µM], RGS12 GoLoco inh -3%, JMJD2E inh -2%, Coupling enz 0 and Sfp inh 3%.
Screening Cc1cc(C(=O)COc2ccc([N+](=O)[O-])cc2)c(C)n1C1CC1 returned ALDH1A1 inh 11µM*, NPSR antagonist 10%, RGS12 GoLoco inh 16%, JMJD2E inh -19%, Coupling enz -1 and Sfp inh -5%.
COc1ccc(Nc2nc(N/N=C/c3ccc(N(C)C)cc3)nc(C)c2[N+](=O)[O-])cc1 was read as ALDH1A1 inh 7.9µM*, NPSR antagonist 18%, RGS12 GoLoco inh 2%, JMJD2E inh -1%, Coupling enz 2 and Sfp inh 1%.
COC(=O)CCn1c(C)cc(C(=O)COc2ccccc2C(N)=O)c1C was read as ALDH1A1 inh 7%, NPSR antagonist 12%, RGS12 GoLoco inh -6%, JMJD2E inh 1%, Coupling enz 2 and Sfp inh -5%.
For CC1CCC2C(=O)OC(CN=[N+]=[N-])CN2C1c1ccc(Br)cc1 (configuration not stated) the results were ALDH1A1 inh inconclusive, Coupling enz 1 and Sfp inh 1%.
`N#CC1=C(N)N(c2ccc(Br)cc2)C2=C(C(=O)CCC2)C1c1cccnc1` (configuration not stated) gave ALDH1A1 inh -3%, NPSR antagonist -18%[46.1 µM], RGS12 GoLoco inh 4%, JMJD2E inh 4%, Coupling enz -44* and Sfp inh 5.6µM*.
CN(C(=O)c1ccc(=O)n(Cc2ccc(Cl)cc2)c1)c1ccccc1 was read as ALDH1A1 inh 14µM*, NPSR antagonist -12%, RGS12 GoLoco inh -8%, JMJD2E inh 2%, Coupling enz -3 and Sfp inh inconclusive.
`CC1(c2ccccc2)NC(=O)N(CC(=O)N2CCN(S(=O)(=O)c3ccccc3[N+](=O)[O-])CC2)C1=O` (configuration not stated) gave Sfp inh 14%.
`COC(=O)C1Cc2ccccc2CN1S(=O)(=O)c1ccc(F)cc1` (configuration not stated) gave Coupling enz -1 and Sfp inh 10%.
`O=C(CN1CCN(C(=O)c2ccco2)CC1)Nc1ccccc1-c1ccccc1` gave ALDH1A1 inh 6.3µM*, NPSR antagonist -12%[46.1 µM], RGS12 GoLoco inh 4%, JMJD2E inh -1%, Coupling enz 0 and Sfp inh -16%.
Screening Cc1ccc(CCN2CC(C(=O)NCCN(C)C)CC2=O)cc1 (configuration not stated) returned Coupling enz 0 and Sfp inh 1%.
Screening CCOC(=O)COc1ccc(C2NC(C(=O)O)CS2)cc1 (configuration not stated) returned ALDH1A1 inh inconclusive, NPSR antagonist -4%[46.1 µM], RGS12 GoLoco inh -16%, JMJD2E inh inconclusive, Coupling enz 1 and Sfp inh 45µM*.
For CCN(CC)c1ccc(/C=N/n2c(=S)[nH]nc(C)c2=O)cc1 the results were ALDH1A1 inh inconclusive, NPSR antagonist -14%[46.1 µM], JMJD2E inh -4%, Coupling enz -2 and Sfp inh 79µM*.
`O=C1CCCC2=C1C(c1ccccc1)NC(=S)N2` (configuration not stated) gave ALDH1A1 inh inconclusive, NPSR antagonist 4%, RGS12 GoLoco inh -8%, JMJD2E inh -8%, Coupling enz -2 and Sfp inh inconclusive.
Screening Nc1nc(Nc2ccccc2)nc(NCc2ccco2)c1[N+](=O)[O-] returned ALDH1A1 inh -9%, NPSR antagonist -8%, RGS12 GoLoco inh -11%, JMJD2E inh -1%, Coupling enz 0 and Sfp inh -15%.
`CCN(CC(=O)Nc1ccc2c(c1)OCCO2)Cc1cc(=O)oc2c(C)c(C)ccc12` gave ALDH1A1 inh 16µM*, NPSR antagonist inconclusive, RGS12 GoLoco inh 2%, JMJD2E inh -17%, Coupling enz 1 and Sfp inh -2%.
Screening O=C(Oc1cccc2cccnc12)c1ccco1 returned ALDH1A1 inh 7%, NPSR antagonist -5%[46.1 µM], RGS12 GoLoco inh 5%, JMJD2E inh inconclusive, Coupling enz -3 and Sfp inh -22%.
